Test results: PubChem BioAssay (NCATS)
Where “and” joins values, the source holds several entries; their conditions need not be identical. Equal values may be shown once. Records with an inconclusive call do not appear. Values without a mark were called inactive. Calls of active or inactive are those of the source. Calls follow the shape of the dose curve; as a rule, active = well fitted inhibition curve with a large enough effect in the repeat runs; inconclusive = weak or mixed curves; inactive = flat fitted curve, though single readings scatter.

Molecular target: Cytochrome P450 2D6 (Homo sapiens) (UniProt P10635)
Sequence (P10635 whole entry, looked up): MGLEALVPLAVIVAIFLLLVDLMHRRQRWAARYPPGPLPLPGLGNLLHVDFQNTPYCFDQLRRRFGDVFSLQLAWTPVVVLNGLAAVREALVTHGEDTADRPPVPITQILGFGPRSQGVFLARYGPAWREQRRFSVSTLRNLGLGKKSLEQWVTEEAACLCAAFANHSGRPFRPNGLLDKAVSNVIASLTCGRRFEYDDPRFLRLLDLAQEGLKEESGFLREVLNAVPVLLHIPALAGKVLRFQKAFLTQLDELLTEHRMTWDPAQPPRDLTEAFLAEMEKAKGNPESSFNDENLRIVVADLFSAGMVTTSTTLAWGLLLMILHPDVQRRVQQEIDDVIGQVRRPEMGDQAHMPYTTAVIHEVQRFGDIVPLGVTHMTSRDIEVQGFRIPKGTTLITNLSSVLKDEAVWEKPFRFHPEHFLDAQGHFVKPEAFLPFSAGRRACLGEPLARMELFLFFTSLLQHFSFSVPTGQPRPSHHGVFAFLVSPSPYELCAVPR
Test: Cytochrome P450 family 2 subfamily D member 6 (CYP2D6) small molecule antagonists: luciferase biochemical (cell-free) qHTS assay (AID 1645840); also: nearly all actives have a fitted effect of over 55% in size
Conditions: P450-Glo CYP2D6 enzyme, luciferin luminescence, 1 h; series mostly up to 57.4 µM; activity change, negative = inhibition: at the top concentration
Procedure, shortened: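 P450-Glo luminescent screen: recombinant CYP2D6 enzyme–proluciferin substrate mix preincubated with compound 10 min at room temperature, then NADPH regeneration added for 1 h at room temperature. Detection reagent added for 20 min; luciferin light read as relative luminescence units.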
% is scaled to controls: 0 for no effect and ±100 for the full control effect; potency is read from the fitted curve at half-maximal effect.

| Structure (SMILES) | Potency | activity change, negative = inhibition [%] |
| --- | --- | --- |
| Clc1ccc(CCC(Cn2ccnc2)Sc2c(Cl)cccc2Cl)cc1 (centres undefined) | 550 nM (active) |  |
| N[C@@H](Cc1ccc(N(CCCl)CCCl)cc1)C(=O)O | 19500 nM (active) |  |
| CCOP(=S)(OCC)Oc1cc(C)nc(C(C)C)n1 |  | 0.763 |
| CC(C)(C)CC(C)(C)c1ccc(O)cc1 | 36600 nM (active) |  |
| Oc1cc(Cl)ccc1Oc1ccc(Cl)cc1Cl | 8.64 µM (active) and 11 µM (active) |  |
| c1ccc(C2CC2)c(OCC2=NCCN2)c1 | 4360 nM (active) |  |
| Cc1ccc(S(=O)(=O)N[C@@H](CCCCN)C(=O)CCl)cc1 | 17200 nM (active) |  |
| CCN(C(C)=O)c1cccc(-c2ccnc3c(C#N)cnn23)c1 |  | -0.435 |
| C=C1C[C@@H]2[C@H](CC[C@]3(C)C(=O)CC[C@@H]23)[C@@]2(C)C=CC(=O)C=C12 |  | -8.88 |
| CC(C)=CCOc1c2occc2cc2ccc(=O)oc12 | 871 nM (active) |  |
| Clc1ccc(COC(Cn2ccnc2)c2ccc(Cl)cc2Cl)cc1 (centres undefined) | 219 nM (active) |  |
| CO[C@]12CC[C@@]3(C[C@@H]1[C@](C)(O)C(C)(C)C)[C@@H]1Cc4ccc(O)c5c4[C@@]3(CCN1CC1CC1)[C@H]2O5 | 353 nM (active) |  |
| C[C@H]1O[C@@H](O[C@H]2[C@@H](O)C[C@H](O[C@H]3[C@@H](O)C[C@H](O[C@H]4CC[C@@]5(C)[C@H](CC[C@@H]6[C@@H]5CC[C@]5(C)[C@@H](C7=CC(=O)OC7)CC[C@]65O)C4)O[C@@H]3C)O[C@@H]2C)C[C@H](O)[C@@H]1O |  | 0.783 |
| COc1ccc2c(c1OC)CN1CCc3cc4c(cc3C1C2)OCO4 (centres undefined) | 30.9 nM (active) |  |
